Results from PubChem BioAssay (NCI).
Compounds without any hit were thinned out: in the full panel of roughly 83,000, 20% have a hit.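 Each cell line was grown in a 96-well plate and treated with one concentration of compound for 48 hours. Values below 10 were considered active.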 The source made the active and inactive calls.

Legend:
Test in all cases: NCI-60 one-dose screen, 48 h (100 = growth as untreated, 0 = no growth, -100 = all killed)
Settings in all cases: 10 µM unless noted
[1] = tested on: HCT-15 colon
[2] = tested on: HT29 colon
[3] = tested on: SNB-75 CNS
[4] = tested on: SNB-19 CNS
[5] = tested on: U251 CNS
[6] = tested on: PC-3 prostate
[7] = tested on: SK-MEL-5 melanoma
[8] = tested on: UACC-62 melanoma
[9] = tested on: LOX IMVI melanoma
[10] = tested on: SK-MEL-28 melanoma

Row | SMILES | growth [1] | growth [2] | growth [3] | growth [4] | growth [5] | growth [6] | growth [7] | growth [8] | growth [9] | growth [10]
1 | CC1=C(CCCNS(C)(=O)=O)C2=C(C)C3(CC3)[C@@](C)(O)C(=O)C2=C1 | 4.29% (active) | -2.04% (active) | -60.6% (active) | 8.19% (active) | 1.79% (active) | 6.58% (active) | -89.8% (active) | -52.7% (active) | 2.21% (active) | -28.4% (active)
2 | Cc1cc(N(CCCl)CCCl)ccc1C=Nc1cccnc1 | 84.4% (inactive) | 91.6% (inactive) | 60.2% (inactive) | 81.2% (inactive) | 76.1% (inactive) | 63.1% (inactive) | 77.5% (inactive) | 46.6% (inactive) | 71.6% (inactive) | 97.5% (inactive)
3 | CC1(C)N=C(N)N=C(N)N1c1cccc(CCCCc2ccc(Cl)c(S(=O)(=O)F)c2)c1 | 66.6% (inactive) | 12.5% (inactive) | 62.2% (inactive) | 45.9% (inactive) | 35.3% (inactive) | 24.1% (inactive) | 16.4% (inactive) | 15.3% (inactive) | 16.5% (inactive) | 70.2% (inactive)
4 | COC(=O)[C@@]1(C)CC[C@]2(C)CC[C@]3(C)C4=CC=C5C(=CC(=O)C(O)=C5C)[C@]4(C)CC[C@@]3(C)[C@@H]2C1 | -83.7% (active) | -74.1% (active) | -78.9% (active) | -94.2% (active) | -97.4% (active) | -88.5% (active) | -97.1% (active) | -92.7% (active) | -90.5% (active) | -92.9% (active)
5 | C/C(=C\c1ccn(-c2ccc(N)cc2)n1)[C@@H]1C[C@@H]2O[C@]2(C)CCC[C@H](C)[C@H](O)[C@@H](C)C(=O)C(C)(C)[C@@H](O)CC(=O)O1 | 20% (inactive) | 15.4% (inactive) | 3.99% (active) | 33.3% (inactive) | 25.9% (inactive) | 13.2% (inactive) | 10.9% (inactive) | 19.7% (inactive) | 29.5% (inactive) | 59.4% (inactive)
6 | CC[C@H](C)[C@H](NC(=O)[C@H]1CCCCN1C)C(=O)N(C)[C@H](C[C@@H](OC(C)=O)c1nc(C(=O)N[C@@H](Cc2ccccc2)C[C@H](C)C(=O)OC)cs1)C(C)C | 5.1% (active) | -3.46% (active) | 31.8% (inactive) | 31.4% (inactive) | 11.8% (inactive) | 23.7% (inactive) | -69.5% (active) | 43.6% (inactive) | 8.61% (active) | 53.6% (inactive)
7 | COC(=O)CCc1c[nH]c2ccc(N(CCCl)CCCl)cc12 | 64.9% (inactive) | 59.3% (inactive) | 49% (inactive) | 54% (inactive) | 40.1% (inactive) | 65.3% (inactive) | 52% (inactive) | 49.3% (inactive) | 29.7% (inactive) | 91.1% (inactive)
8 | COc1cc(NC(C)CCCNC2CN3CCC2CC3)c2ncccc2c1 (stereo not given) | 65.8% (inactive) | 27% (inactive) | 78.1% (inactive) | 86.5% (inactive) | 77.7% (inactive) | 55.6% (inactive) | 70% (inactive) | 38% (inactive) | 76.1% (inactive) | 95.3% (inactive)
9 | COC(=O)[C@@H](C)C[C@H](Cc1ccccc1)NC(=O)c1nc([C@@H](C[C@H](C(C)C)N(C)C(=O)[C@@H](NC(=O)[C@H]2CCCN2C)C(C)C)OC(C)=O)sc1C | 13.4% (inactive) | 2.1% (active) | 51.2% (inactive) | 42% (inactive) | 5.39% (active) | 17.2% (inactive) | -20.7% (active) | 46.6% (inactive) | 25.6% (inactive) | 65.6% (inactive)
10 | COc1cc(/C=N/C2=C(C#N)C(c3ccco3)c3c(c4cc(C)ccc4oc3=O)O2)cc(OC)c1OC (stereo not given) | 91.8% (inactive) | 109% (inactive) | 82.7% (inactive) | 98.2% (inactive) | 96.6% (inactive) | 89.9% (inactive) | 93.5% (inactive) | 55.6% (inactive) | 88.5% (inactive) | 81.7% (inactive)
11 | C[S+]1C=Cc2ccccc2C1c1ccc(Cl)cc1 (stereo not given) | 96.8% (inactive) | 84.9% (inactive) | -70.7% (active) | 110% (inactive) | 67% (inactive) | 73.5% (inactive) | 99.3% (inactive) | 95.8% (inactive) | 91.1% (inactive) | 103% (inactive)
12 | Cc1cc(C)cc(Nc2nc3c(s2)CC[C@@]2(C)C3=CC[C@@H]3[C@@H]2CC[C@]2(C)C(=O)CC[C@@H]32)c1 | 19.1% (inactive) | 12.3% (inactive) | 70.5% (inactive) | 60.1% (inactive) | 46.6% (inactive) | 33.1% (inactive) | 91.6% (inactive) | 52.9% (inactive) | 4.43% (active) | 59.1% (inactive)
13 | CC[C@H](C)[C@H](NC(=O)[C@H]1CCCCN1C)C(=O)N(C)[C@H](C[C@@H](OC(C)=O)c1cccc(C(=O)N[C@@H](Cc2ccccc2)C[C@H](C)C(=O)O)n1)C(C)C | 9.38% (active) | -13.2% (active) | 8.07% (active) | 26.9% (inactive) | 13.6% (inactive) | 25.4% (inactive) | -24.5% (active) | 40.4% (inactive) | 15.3% (inactive) | 69.3% (inactive)
14 | C=COC(=O)CCN1CC1 | 109% (inactive) | 110% (inactive) | 101% (inactive) | 96.3% (inactive) | 101% (inactive) | 97.5% (inactive) | 105% (inactive) | 97.9% (inactive) | 100% (inactive) | 113% (inactive)
15 | CC(=O)O[C@H](C[C@H](C(C)C)N(C)C(=O)[C@@H](NC(=O)[C@H]1CCCCN1C)C(C)C)c1nc(C(=O)NC2CCC(C(=O)O)CC2)cs1 (stereo not given in full) | 70.6% (inactive) | 17.7% (inactive) | -1.9% (active) | 40.9% (inactive) | 33.2% (inactive) | 48.5% (inactive) | 49.8% (inactive) | 28% (inactive) | 35.5% (inactive) | 71.4% (inactive)
16 | COc1ccc(/C=C\c2cc(OC)c(OC)c(OC)c2)c(NS(=O)(=O)c2ccc(F)cc2)c1O | 6.21% (active) | 12.5% (inactive) | 34.9% (inactive) | 37.4% (inactive) | 19.1% (inactive) | 31.3% (inactive) | -28.4% (active) | 40.1% (inactive) | 19.3% (inactive) | 63.2% (inactive)
17 | ClC1=C(Cl)C(Cl)(C2(Cl)C(Cl)=C(Cl)C(Cl)=C2Cl)C(Cl)=C1Cl | -41.9% (active) | -64.2% (active) | 62% (inactive) | 10.5% (inactive) | -11.3% (active) | -8.81% (active) | -21.8% (active) | -18.6% (active) | -85.5% (active) | -18.1% (active)
18 | COc1cc([C@@H]2c3cc4c(cc3[C@H](OC(C)=O)[C@H]3COC(=O)[C@H]23)OCO4)cc(OC)c1OC | 9.64% (active) | 5.66% (active) | 41.4% (inactive) | 39.4% (inactive) | 18.9% (inactive) | 30.2% (inactive) | -17.6% (active) | 43.2% (inactive) | 18.7% (inactive) | 64.3% (inactive)
19 | c1cc2c(c3c1CCNC3)OCO2 | 102% (inactive) | 91.8% (inactive) | 86.8% (inactive) | 106% (inactive) | 92.6% (inactive) | 102% (inactive) | 101% (inactive) | 100% (inactive) | 95.7% (inactive) | 109% (inactive)
20 | COC(=O)C1CCC(NC(=O)c2csc([C@@H](C[C@H](C(C)C)N(C)C(=O)[C@@H](NC(=O)[C@H]3CCCCN3C)C(C)C)OC(C)=O)n2)CC1 (stereo not given in full) | 11.5% (inactive) | -0.603% (active) | 61.6% (inactive) | 38.4% (inactive) | 2.97% (active) | 28.9% (inactive) | -27.7% (active) | 48.1% (inactive) | 21.5% (inactive) | 60% (inactive)
21 | CO[C@H](C(=O)O)[C@@H]1Cc2cc3cc(OC4CC(OC5CC(O)C(O)C(C)O5)C(O)C(C)O4)c(C)c(O)c3c(O)c2C(=O)[C@H]1OC1CC(OC2CC(OC3CC(C)(O)C(O)C(C)O3)C(O)C(C)O2)C(O)C(C)O1 (stereo not given in full) | 38.7% (inactive) | 7.12% (active) | -55.1% (active) | 10.8% (inactive) | 10.1% (inactive) | 19.7% (inactive) | -17.2% (active) | -68.1% (active) | -6.05% (active) | -5.84% (active)
22 | CCOC(=S)S[C@H]1C[C@@H]2[C@H](CC[C@]3(C)C(=O)CC[C@@H]23)[C@@]2(C)CCC(=O)C=C12 | 101% (inactive) | 111% (inactive) | 93.1% (inactive) | 99.5% (inactive) | 102% (inactive) | 106% (inactive) | 103% (inactive) | 94.3% (inactive) | 97.9% (inactive) | 104% (inactive)
